Results reported in PubChem BioAssay AID1159580 (chemical genetic matrix, 2015).
“And” between values parts separate entries of the source, which are not always exact repeats. Identical values can stand only once. The campaign covered roughly 5,500 compounds. About 2,000 (36%) were called active. Another 18% or so got no clear call; they are omitted. No stated cut-off is given here; in the data, active means normalized growth mostly below about 0.91 (no sharp cut-off); inconclusive means no clear call, values can overlap the other calls; inactive means mostly above about 0.92. The list shows a part of the results.

Test: chemical genetic growth profiling, strain panel (AID 1159580);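 further: tested at 20 µM; growth read once vehicle control cultures reached saturation at 30 °C; 1 = growth at the plate median or of vehicle wells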
Settings: S. cerevisiae deletion strains, growth OD

Measured: normalized growth

O=C(O)c1cc2cc(F)ccc2[nH]1
inactive: locus YAL013W, strain DEP1, stronger effect = lower value 1 | locus YAL021C, strain ccr4, stronger effect = lower value 0.961 | locus YAL026C, strain drs2, stronger effect = lower value 0.992 | locus YAL030W, strain snc1, stronger effect = lower value 0.998 | locus YAL040C, strain CLN3, stronger effect = lower value 0.969 | locus YBL061C, strain skt5, stronger effect = lower value 0.99 | locus YBR009C, strain hhf1, stronger effect = lower value 1.01 | locus YBR021W, strain FUR4, stronger effect = lower value 0.99 | locus YBR023C, strain chs3, stronger effect = lower value 0.996 | locus YBR171W, strain sec66, stronger effect = lower value 0.97 | locus YBR229C, strain ROT2, stronger effect = lower value 0.982 | locus YBR231C, strain swc5, stronger effect = lower value 0.991 | locus YBR279W, strain paf1, stronger effect = lower value 0.976 | locus YCL011C, strain gbp2, stronger effect = lower value 0.975 | locus YCL016C, strain dcc1, stronger effect = lower value 0.994 | locus YCL029C, strain bik1, stronger effect = lower value 1.02 | locus YCL061C, strain MRC1 (second series), stronger effect = lower value 0.99 | locus YCL061C, strain MRC1, stronger effect = lower value 0.971 | locus YCL069W, strain vba3, stronger effect = lower value 0.975 | locus YCR088W, strain abp1, stronger effect = lower value 0.971 | locus YDL005C, strain med2, stronger effect = lower value 0.97 | locus YDL035C, strain GPR1, stronger effect = lower value 1.02 | locus YDL040C, strain nat1, stronger effect = lower value 0.979 | locus YDL074C, strain BRE1, stronger effect = lower value 1.03 | locus YDL101C, strain DUN1, stronger effect = lower value 1.02 | locus YDL134C, strain PPH21, stronger effect = lower value 1.01 | locus YDL185W, strain tfp1, stronger effect = lower value 1.01 | locus YDL192W, strain arf1, stronger effect = lower value 1.02 | locus YDR001C, strain nth1, stronger effect = lower value 0.978 | locus YDR069C, strain doa4, stronger effect = lower value 1 | locus YDR101C, strain arx1, stronger effect = lower value 1.01 | locus YDR137W, strain rgp1, stronger effect = lower value 0.968 | locus YDR150W, strain NUM1, stronger effect = lower value 1.01 | locus YDR159W, strain sac3, stronger effect = lower value 0.995 | locus YDR162C, strain NBP2, stronger effect = lower value 1.02 | locus YDR195W, strain ref2 0.966 | locus YDR297W, strain sur2, stronger effect = lower value 0.975 | locus YDR318W, strain mcm21, stronger effect = lower value 1.02 | locus YDR334W, strain swr1, stronger effect = lower value 0.945 | locus YDR335W, strain msn5, stronger effect = lower value 0.99 | locus YDR388W, stronger effect = lower value 1.01 | locus YDR392W, strain spt3, stronger effect = lower value 0.933 | locus YDR502C, strain sam2, stronger effect = lower value 1.02 | locus YEL003W, strain gim4, stronger effect = lower value 0.978 | locus YEL037C, strain rad23, stronger effect = lower value 0.981 | locus YEL061C, strain CIN8 (second series), stronger effect = lower value 0.979 | locus YEL061C, strain CIN8, stronger effect = lower value 1.01 | locus YER002W, strain NOP16, stronger effect = lower value 0.966 | locus YER015W, strain faa2, stronger effect = lower value 0.981 | locus YER016W, strain bim1, stronger effect = lower value 0.994 | locus YER110C, stronger effect = lower value 1.02 | locus YER111C, strain swi4, stronger effect = lower value 1.01 | locus YER155C, strain BEM2 (second series), stronger effect = lower value 0.993 | locus YER155C, strain BEM2, stronger effect = lower value 1 | locus YER167W, strain BCK2, stronger effect = lower value 1.01 | locus YFR010W, strain ubp6, stronger effect = lower value 0.978 | locus YGL078C, strain dbp3, stronger effect = lower value 1.01 | locus YGL086W, strain mad1, stronger effect = lower value 1.02 | locus YGL167C, strain pmr1, stronger effect = lower value 0.982 | locus YGL173C, strain kem1, stronger effect = lower value 0.987 | locus YGL227W, strain vid30, stronger effect = lower value 0.989 | locus YGL240W, strain doc1, stronger effect = lower value 1.01 | locus YGL248W, strain PDE1, stronger effect = lower value 1.01 | locus YGL253W, strain hxk2, stronger effect = lower value 1 | locus YGR078C, strain PAC10, stronger effect = lower value 0.984 | locus YGR135W, strain pre9, stronger effect = lower value 1.02 | locus YGR229C, strain SMI1, stronger effect = lower value 1.01 | locus YGR252W, strain gcn5, stronger effect = lower value 1.03 | locus YHR013C, strain ard1, stronger effect = lower value 0.99 | locus YHR027C, strain rpn1, stronger effect = lower value 0.977 | locus YHR030C, strain SLT2, stronger effect = lower value 1.01 and 1.02 | locus YHR079C, strain IRE1 (second series), stronger effect = lower value 1.02 | locus YHR079C, strain IRE1, stronger effect = lower value 0.988 | locus YHR094C, strain hxt1, stronger effect = lower value 1.02 | locus YHR129C, strain ARP1, stronger effect = lower value 1 | locus YHR142W, strain chs7, stronger effect = lower value 0.949 | locus YHR200W, strain rpn10, stronger effect = lower value 1.03 | locus YIL066C, strain RNR3, stronger effect = lower value 1.01 | locus YIL073C, strain SPO22, stronger effect = lower value 1.09 | locus YIL125W, strain kgd1, stronger effect = lower value 1.01 | locus YIR030C, strain dcg1, stronger effect = lower value 1.02 | locus YJL092W, strain hpr5, stronger effect = lower value 0.968 | locus YJL095W, strain BCK1 (second series), stronger effect = lower value 0.987 | locus YJL095W, strain BCK1, stronger effect = lower value 1.01 and 0.997 | locus YJL115W, strain asf1, stronger effect = lower value 0.962 | locus YJL129C, strain trk1, stronger effect = lower value 0.979 | locus YJL134W, strain LCB3, stronger effect = lower value 1.01 | locus YJL154C, strain vps35, stronger effect = lower value 0.967 | locus YJL164C, strain tpk1, stronger effect = lower value 0.972 | locus YJL166W, strain qcr8, stronger effect = lower value 1 | locus YJL168C, strain set2, stronger effect = lower value 1.02 | locus YJL187C, strain SWE1 (second series), stronger effect = lower value 1.01 | locus YJL187C, strain SWE1, stronger effect = lower value 0.981 | locus YJR043C, strain POL32, stronger effect = lower value 1.01 | locus YJR066W, strain TOR1, stronger effect = lower value 0.93
